Common to all, as to experiment: DAPPL (digital affinity profiling via proximity ligation, sequencing); 10 mM Tris-HCl pH 7.5, 50 mM NaCl, 1 mM DTT, 4% glycerol, room temperature, 30 min; GST-TFs on glutathione beads, 16-mer random dsDNA library, 0.1% formaldehyde crosslink after washing; high values mean tight binding
One assay deals with T1, FEV (Homo sapiens, UniProt Q99581 1-238).
T1 sequence: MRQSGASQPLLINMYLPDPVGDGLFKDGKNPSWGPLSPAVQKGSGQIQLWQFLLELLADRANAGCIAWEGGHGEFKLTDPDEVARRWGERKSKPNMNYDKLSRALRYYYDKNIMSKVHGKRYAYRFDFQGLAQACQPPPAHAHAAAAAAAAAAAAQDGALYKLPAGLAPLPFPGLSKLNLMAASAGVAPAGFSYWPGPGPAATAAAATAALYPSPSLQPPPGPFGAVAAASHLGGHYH
The following applies: protein: recombinant; tags: N-terminal GST; dsDNA, one strand shown. The gist of the method: (§1)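 Binding signal is defined as a hexamer's read frequency for one factor over its frequency for the tag-only sample. To obtain reads, GST-fused human transcription factors were expressed in yeast, captured on glutathione beads, barcoded with DNA and pooled with that sample. Pools met 200 nmole of a 16-mer random double-stranded DNA library in Tris/NaCl/DTT/glycerol buffer for 30 min at room temperature before washing, 0.1% formaldehyde crosslinking, proximity ligation (BsaI/T4 ligase, 1 h, 37 °C), PCR and Illumina NextSeq500 sequencing.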

The next assay concerns the target ETV5 (Homo sapiens, UniProt P41161 1-510). The following applies: protein: recombinant; tags: N-terminal GST; dsDNA, one strand shown. A digest of the protocol: as §1
The target in the next assay is HSF1 (Homo sapiens, UniProt Q00613 1-529). The following applies: protein: recombinant; tags: N-terminal GST; chain copies: 3; dsDNA, one strand shown. A digest of the protocol: as §1
In a further assay the target is T2, SPIC (Homo sapiens, UniProt Q8N5J4 1-248).
T2 sequence: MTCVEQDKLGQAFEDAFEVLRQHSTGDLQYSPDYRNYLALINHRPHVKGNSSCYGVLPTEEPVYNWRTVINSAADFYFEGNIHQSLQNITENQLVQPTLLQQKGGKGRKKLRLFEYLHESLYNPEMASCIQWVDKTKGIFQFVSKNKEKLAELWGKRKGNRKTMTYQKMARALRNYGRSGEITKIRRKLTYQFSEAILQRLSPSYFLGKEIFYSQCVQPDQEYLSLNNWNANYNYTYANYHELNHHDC
The following applies: protein: recombinant; tags: N-terminal GST; dsDNA, one strand shown. The gist of the method: as §1

In the next assay the target is ELF4 (Homo sapiens, UniProt Q99607 1-663). The following applies: protein: recombinant; tags: N-terminal GST; dsDNA, one strand shown. The gist of the method: as §1
Another assay has as its target T3, ELK4 (Homo sapiens, UniProt P28324-2 1-405).
T3 sequence: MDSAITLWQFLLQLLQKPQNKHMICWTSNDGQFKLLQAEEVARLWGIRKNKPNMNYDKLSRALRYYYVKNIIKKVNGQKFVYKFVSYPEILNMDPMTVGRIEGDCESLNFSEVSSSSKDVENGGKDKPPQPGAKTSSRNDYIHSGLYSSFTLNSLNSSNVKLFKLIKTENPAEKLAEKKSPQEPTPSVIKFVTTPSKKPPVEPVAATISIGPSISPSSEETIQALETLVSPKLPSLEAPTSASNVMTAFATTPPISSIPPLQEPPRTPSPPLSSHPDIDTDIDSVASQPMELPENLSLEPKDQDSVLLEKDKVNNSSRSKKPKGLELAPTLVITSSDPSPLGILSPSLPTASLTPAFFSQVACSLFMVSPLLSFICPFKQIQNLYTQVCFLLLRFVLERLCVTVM
The following applies: protein: recombinant; tags: N-terminal GST; dsDNA, one strand shown. A digest of the protocol: as §1

The target of a further assay is T4, ETV2 (Homo sapiens, UniProt O00321 1-342).
T4 sequence: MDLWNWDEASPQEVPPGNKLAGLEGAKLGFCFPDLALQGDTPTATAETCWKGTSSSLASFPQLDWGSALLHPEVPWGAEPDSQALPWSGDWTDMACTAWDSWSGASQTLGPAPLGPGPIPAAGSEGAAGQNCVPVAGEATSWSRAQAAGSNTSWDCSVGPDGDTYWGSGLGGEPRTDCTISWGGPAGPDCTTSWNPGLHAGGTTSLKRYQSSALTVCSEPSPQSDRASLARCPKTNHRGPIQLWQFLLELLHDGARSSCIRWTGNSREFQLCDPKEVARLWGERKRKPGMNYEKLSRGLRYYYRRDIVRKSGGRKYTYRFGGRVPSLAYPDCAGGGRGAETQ
The following applies: protein: recombinant; tags: N-terminal GST; dsDNA, one strand shown. A digest of the protocol:
as §1

A further assay concerns the target T5, ELF3 (Homo sapiens, UniProt P78545 1-371).
T5 sequence: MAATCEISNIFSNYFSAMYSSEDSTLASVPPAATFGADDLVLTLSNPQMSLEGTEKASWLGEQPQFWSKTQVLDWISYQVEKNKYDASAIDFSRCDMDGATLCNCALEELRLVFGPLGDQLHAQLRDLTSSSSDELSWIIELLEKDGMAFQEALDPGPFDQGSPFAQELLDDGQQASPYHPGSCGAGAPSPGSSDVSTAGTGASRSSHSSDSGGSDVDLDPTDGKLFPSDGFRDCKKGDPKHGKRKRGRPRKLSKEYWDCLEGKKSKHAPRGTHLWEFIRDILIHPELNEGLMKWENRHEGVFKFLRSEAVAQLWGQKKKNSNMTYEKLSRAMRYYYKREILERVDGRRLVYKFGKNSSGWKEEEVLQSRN
The conditions noted are these: protein: recombinant; tags: N-terminal GST; dsDNA, one strand shown. A digest of the protocol: as §1

Another assay addresses CRX (Homo sapiens, UniProt O43186 1-299). The conditions noted are these: protein: recombinant; tags: N-terminal GST; dsDNA, one strand shown. The gist of the method: as §1
For the next assay, the target named is ETV1 (Homo sapiens, UniProt P50549 1-477). The following applies: protein: recombinant; tags: N-terminal GST; dsDNA, one strand shown. The gist of the method:
as §1

For the next assay, the target named is T6, ERF (Homo sapiens, UniProt P50548 1-548).
T6 sequence: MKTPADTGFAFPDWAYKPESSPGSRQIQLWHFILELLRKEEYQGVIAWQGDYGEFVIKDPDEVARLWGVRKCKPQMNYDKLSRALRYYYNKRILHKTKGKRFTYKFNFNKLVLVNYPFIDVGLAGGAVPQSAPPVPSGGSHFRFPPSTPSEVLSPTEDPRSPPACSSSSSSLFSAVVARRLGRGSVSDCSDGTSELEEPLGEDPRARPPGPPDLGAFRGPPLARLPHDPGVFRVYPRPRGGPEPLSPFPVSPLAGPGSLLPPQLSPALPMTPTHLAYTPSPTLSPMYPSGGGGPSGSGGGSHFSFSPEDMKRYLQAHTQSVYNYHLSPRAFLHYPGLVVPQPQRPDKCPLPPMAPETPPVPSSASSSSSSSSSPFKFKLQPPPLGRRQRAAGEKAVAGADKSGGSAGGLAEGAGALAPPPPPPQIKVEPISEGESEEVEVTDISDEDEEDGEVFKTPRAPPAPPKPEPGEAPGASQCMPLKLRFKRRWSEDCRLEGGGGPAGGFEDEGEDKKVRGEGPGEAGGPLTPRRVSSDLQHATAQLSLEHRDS
The conditions noted are these: protein: recombinant; tags: N-terminal GST; dsDNA, one strand shown. A digest of the protocol: as §1

The next assay concerns the target T7, ETV3L (Homo sapiens, UniProt Q6ZN32 1-361).
T7 sequence: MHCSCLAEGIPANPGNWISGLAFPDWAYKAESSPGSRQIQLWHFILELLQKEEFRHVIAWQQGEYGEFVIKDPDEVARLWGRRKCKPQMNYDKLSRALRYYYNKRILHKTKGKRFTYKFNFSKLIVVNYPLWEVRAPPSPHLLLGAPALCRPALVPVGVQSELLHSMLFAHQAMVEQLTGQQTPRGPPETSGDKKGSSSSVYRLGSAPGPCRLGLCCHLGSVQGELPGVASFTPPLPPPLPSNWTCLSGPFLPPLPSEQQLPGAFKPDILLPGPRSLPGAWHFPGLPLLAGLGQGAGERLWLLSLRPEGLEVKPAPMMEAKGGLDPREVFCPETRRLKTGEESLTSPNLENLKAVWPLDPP
The conditions noted are these: protein: recombinant; tags: N-terminal GST; dsDNA, one strand shown. The gist of the method:
as §1

The target of a further assay is T8, ETS2 (Homo sapiens, UniProt P15036 1-469).
T8 sequence: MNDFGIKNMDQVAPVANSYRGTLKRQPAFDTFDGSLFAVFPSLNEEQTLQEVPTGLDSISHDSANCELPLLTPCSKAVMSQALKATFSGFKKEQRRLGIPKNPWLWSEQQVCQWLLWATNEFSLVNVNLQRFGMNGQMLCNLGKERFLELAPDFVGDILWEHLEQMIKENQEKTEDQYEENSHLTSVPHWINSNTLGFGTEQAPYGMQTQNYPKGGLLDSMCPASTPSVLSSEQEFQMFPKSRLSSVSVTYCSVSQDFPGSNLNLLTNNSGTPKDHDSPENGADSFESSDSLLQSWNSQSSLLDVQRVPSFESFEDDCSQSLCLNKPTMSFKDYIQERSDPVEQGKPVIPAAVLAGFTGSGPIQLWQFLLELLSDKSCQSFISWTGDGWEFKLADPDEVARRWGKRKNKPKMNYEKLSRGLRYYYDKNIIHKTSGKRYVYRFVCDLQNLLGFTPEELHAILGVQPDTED
The following applies: protein: recombinant; tags: N-terminal GST; dsDNA, one strand shown. The gist of the method:
as §1

The next assay deals with T9, SPDEF (Homo sapiens, UniProt O95238 1-335).
T9 sequence: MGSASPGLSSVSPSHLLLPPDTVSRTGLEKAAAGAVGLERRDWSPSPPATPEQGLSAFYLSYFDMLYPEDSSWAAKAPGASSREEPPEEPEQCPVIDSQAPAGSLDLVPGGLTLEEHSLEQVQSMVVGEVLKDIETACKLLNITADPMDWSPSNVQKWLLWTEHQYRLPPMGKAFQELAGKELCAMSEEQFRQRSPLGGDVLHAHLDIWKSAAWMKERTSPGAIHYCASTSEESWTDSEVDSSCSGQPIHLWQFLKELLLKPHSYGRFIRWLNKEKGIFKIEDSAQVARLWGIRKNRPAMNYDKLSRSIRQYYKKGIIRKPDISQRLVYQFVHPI
The following applies: protein: recombinant; tags: N-terminal GST; dsDNA, one strand shown. The gist of the method: as §1

The target in a further assay is T10, ETV7 (Homo sapiens, UniProt Q9Y603 1-341).
T10 sequence: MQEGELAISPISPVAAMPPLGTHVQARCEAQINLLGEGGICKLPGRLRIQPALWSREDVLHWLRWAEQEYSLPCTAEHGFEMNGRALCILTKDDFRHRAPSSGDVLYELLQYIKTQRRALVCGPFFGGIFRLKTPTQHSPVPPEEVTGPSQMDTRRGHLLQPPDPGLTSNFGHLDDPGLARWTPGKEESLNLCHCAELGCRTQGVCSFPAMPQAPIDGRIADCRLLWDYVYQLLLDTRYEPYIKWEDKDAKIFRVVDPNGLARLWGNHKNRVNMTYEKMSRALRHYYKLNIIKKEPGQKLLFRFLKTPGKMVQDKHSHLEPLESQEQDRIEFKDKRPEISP
The conditions noted are these: protein: recombinant; tags: N-terminal GST; dsDNA, one strand shown. A digest of the protocol: as §1

A further assay deals with T11, ELF5 (Homo sapiens, UniProt Q9UKW6-2 1-255).
T11 sequence: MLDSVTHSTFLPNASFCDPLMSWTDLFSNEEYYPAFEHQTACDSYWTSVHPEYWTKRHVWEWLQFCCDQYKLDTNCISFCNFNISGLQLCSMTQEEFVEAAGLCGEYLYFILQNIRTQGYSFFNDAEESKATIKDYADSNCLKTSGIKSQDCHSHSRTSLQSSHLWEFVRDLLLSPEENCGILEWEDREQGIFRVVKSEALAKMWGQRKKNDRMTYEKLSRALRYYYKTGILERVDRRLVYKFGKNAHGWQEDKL
The conditions noted are these: protein: recombinant; tags: N-terminal GST; dsDNA, one strand shown. A digest of the protocol:
as §1

The target in the next assay is T12, ETV3 (Homo sapiens, UniProt P41162-2 1-143).
T12 sequence: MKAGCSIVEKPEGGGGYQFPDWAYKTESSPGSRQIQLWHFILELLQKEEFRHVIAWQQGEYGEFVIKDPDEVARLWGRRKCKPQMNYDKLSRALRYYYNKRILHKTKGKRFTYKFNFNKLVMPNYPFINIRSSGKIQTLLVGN
The conditions noted are these: protein: recombinant; tags: N-terminal GST; dsDNA, one strand shown. A digest of the protocol:
as §1

Another assay deals with ETV6 (Homo sapiens, UniProt P41212 1-452). The following applies: protein: recombinant; tags: N-terminal GST; dsDNA, one strand shown. A digest of the protocol: as §1
ETV6, sequence (P41212 whole entry): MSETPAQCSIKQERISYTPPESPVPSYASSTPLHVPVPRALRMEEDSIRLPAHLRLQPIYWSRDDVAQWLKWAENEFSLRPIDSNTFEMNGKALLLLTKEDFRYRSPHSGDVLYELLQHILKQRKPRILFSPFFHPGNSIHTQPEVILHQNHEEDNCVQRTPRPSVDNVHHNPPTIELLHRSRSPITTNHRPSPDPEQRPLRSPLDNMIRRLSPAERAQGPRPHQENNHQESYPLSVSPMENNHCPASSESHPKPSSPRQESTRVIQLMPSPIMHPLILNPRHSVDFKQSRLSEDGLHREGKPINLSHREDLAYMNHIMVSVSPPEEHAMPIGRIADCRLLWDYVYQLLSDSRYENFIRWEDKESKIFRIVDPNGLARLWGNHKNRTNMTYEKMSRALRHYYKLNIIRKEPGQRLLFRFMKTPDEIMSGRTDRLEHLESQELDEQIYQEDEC

ELF4, sequence (Q99607 whole entry): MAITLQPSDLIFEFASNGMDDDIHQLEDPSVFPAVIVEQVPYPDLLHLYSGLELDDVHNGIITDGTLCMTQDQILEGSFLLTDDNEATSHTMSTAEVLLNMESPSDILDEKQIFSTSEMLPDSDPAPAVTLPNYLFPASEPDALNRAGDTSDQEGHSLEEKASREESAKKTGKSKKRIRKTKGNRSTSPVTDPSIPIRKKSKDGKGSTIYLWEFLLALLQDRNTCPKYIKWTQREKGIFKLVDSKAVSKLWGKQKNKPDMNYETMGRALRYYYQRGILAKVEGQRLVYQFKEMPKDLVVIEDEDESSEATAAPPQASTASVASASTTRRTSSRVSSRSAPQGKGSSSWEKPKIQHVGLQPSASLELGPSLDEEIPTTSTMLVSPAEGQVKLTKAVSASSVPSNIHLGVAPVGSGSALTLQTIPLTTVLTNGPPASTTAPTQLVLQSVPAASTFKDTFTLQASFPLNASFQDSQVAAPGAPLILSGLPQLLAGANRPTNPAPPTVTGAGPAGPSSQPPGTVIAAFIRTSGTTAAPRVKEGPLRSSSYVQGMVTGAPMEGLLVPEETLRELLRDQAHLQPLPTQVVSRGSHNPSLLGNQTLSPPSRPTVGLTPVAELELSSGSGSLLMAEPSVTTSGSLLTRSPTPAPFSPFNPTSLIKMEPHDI
ETV5, sequence (P41161 whole entry): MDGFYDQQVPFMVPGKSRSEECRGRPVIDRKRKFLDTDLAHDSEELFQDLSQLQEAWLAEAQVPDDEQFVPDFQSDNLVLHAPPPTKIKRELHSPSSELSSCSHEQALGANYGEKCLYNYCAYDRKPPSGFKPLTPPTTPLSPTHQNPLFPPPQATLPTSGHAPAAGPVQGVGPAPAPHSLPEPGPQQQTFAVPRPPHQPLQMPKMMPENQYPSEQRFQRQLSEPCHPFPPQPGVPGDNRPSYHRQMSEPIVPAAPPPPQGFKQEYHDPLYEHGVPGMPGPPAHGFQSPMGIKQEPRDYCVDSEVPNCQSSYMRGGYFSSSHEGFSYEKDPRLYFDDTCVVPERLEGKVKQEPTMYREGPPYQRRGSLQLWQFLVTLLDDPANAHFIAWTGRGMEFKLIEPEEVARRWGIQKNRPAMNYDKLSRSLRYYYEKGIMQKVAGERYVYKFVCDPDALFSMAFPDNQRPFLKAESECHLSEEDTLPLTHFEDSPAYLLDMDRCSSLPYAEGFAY
ETV1, sequence (P50549 whole entry): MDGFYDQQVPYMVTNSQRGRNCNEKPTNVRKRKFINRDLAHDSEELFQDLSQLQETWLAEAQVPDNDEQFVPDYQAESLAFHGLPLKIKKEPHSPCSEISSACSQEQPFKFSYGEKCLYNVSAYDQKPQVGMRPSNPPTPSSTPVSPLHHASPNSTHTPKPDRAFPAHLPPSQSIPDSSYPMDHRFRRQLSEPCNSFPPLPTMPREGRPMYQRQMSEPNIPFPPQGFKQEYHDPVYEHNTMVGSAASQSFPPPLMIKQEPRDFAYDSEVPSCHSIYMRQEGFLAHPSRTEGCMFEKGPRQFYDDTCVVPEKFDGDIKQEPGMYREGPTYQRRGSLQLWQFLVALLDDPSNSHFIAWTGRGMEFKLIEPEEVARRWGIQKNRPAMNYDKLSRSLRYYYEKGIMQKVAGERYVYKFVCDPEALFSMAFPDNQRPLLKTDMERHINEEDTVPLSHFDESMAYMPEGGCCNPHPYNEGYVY
HSF1, sequence (Q00613 whole entry): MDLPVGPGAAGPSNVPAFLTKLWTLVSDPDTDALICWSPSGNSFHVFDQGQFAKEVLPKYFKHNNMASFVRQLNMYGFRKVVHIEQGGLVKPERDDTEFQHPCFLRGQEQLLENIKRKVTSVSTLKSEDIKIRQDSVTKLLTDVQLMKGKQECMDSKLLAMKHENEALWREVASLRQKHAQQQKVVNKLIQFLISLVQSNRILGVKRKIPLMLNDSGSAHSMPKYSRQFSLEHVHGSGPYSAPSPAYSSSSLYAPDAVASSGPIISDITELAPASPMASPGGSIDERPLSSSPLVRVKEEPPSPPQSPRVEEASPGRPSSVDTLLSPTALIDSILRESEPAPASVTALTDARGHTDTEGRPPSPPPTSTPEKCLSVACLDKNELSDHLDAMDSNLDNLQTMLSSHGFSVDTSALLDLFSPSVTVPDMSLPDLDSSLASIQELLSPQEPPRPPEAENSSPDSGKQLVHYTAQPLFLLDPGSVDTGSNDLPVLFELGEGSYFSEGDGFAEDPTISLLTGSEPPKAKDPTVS
CRX, sequence (O43186 whole entry): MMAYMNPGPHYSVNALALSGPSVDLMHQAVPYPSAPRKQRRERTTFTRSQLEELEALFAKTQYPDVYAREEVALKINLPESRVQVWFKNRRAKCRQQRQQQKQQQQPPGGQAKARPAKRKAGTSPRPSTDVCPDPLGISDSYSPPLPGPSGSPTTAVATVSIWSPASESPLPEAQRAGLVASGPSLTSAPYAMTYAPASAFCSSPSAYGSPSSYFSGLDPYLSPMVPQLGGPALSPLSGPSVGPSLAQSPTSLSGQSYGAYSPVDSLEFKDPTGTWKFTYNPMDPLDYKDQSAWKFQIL

With CTTAGC, the binding signal with FEV was 1.12 fold enrichment (6-mer frequency, TF over GST control); in the assay with ETV5, 1.18 fold enrichment (6-mer frequency, TF over GST control); with HSF1 it was 1.47 fold enrichment (6-mer frequency, TF over GST control); with SPIC, 1.35 fold enrichment (6-mer frequency, TF over GST control); with ELF4, 1.28 fold enrichment (6-mer frequency, TF over GST control); in the assay with ELK4, 1.21 fold enrichment (6-mer frequency, TF over GST control). Moreover, the binding signal with ETV2 was 1.3 fold enrichment (6-mer frequency, TF over GST control); in the assay with ELF3 it was 1.07 fold enrichment (6-mer frequency, TF over GST control); in the assay with CRX, 2.17 fold enrichment (6-mer frequency, TF over GST control); with ETV1 it was 1.24 fold enrichment (6-mer frequency, TF over GST control); with ERF it was 1.25 fold enrichment (6-mer frequency, TF over GST control); with ETV3L, 1.23 fold enrichment (6-mer frequency, TF over GST control). Further, the binding signal is 1.18 fold enrichment (6-mer frequency, TF over GST control) in the assay with ETS2; 1.15 fold enrichment (6-mer frequency, TF over GST control) with SPDEF; 1.16 fold enrichment (6-mer frequency, TF over GST control) with ETV7; 1.16 fold enrichment (6-mer frequency, TF over GST control) with ELF5; 1.22 fold enrichment (6-mer frequency, TF over GST control) with ETV3; 1.2 fold enrichment (6-mer frequency, TF over GST control) with ETV6.

The record behind these values is PMC7862700, “An all-to-all approach to the identification of sequence-specific readers for epigenetic DNA modifications on cytosine”.
